Values joined by “and” are separate entries in the source; they are usually repeats but may differ in a detail not shown here. Equal values may be shown once. Inconclusive results are not listed. Where a structure was tested more than once in an assay, its records may differ in their call. Active and inactive are the calls of the source. Calls come from the whole dose curve; as a rule, active = well fitted inhibition curve with a large enough effect; inconclusive = small, poorly fitted or top-dose-only effect; inactive = no such curve, though single readings can be large or run the other way.
Assay: Primary qHTS for inhibitors of nuclear receptor binding SET domain protein 2 (NSD2) in an RCH-ACV wild type WT cells (2C) (AID 1645877); note: nearly all actives have a fitted effect of over 70% in size
Conditions: RCH-ACV (leukaemia line) NSD2 WT (2C) viability, CellTiter-Glo, 72 h; series mostly up to 44.9 µM; activity change, negative = cell killing: at the top concentration
% is set by controls: 0 for no effect and ±100 for the full control effect; potency is the fitted concentration of half-maximal effect.

SMILES | activity change, negative = cell killing | outcome | Potency
COc1cc(/C=C/C(=O)OC(C)(C)C(OC2OC(CO)C(O)C(O)C2O)C(=O)OCc2ccc(OC3OC(CO)C(O)C(O)C3O)cc2)ccc1O (configuration not stated) | -2.13% [at 17.3 µM] (inactive) |  | 
CCNC(=O)[C@@H]1CCCN1C(=O)[C@H](CCCN=C(N)N)NC(=O)[C@H](CC(C)C)NC(=O)[C@@H](C)NC(=O)[C@H](Cc1ccc(O)cc1)NC(=O)[C@H](CO)NC(=O)[C@H](Cc1c[nH]c2ccccc12)NC(=O)[C@H](Cc1cnc[nH]1)NC(=O)[C@@H]1CCC(=O)N1 |  | inactive [at 17.3 µM] | 
CCC(C)/C=C(C)/C=C/C1=CC2=C(Cl)C(=O)C(C)(OC(C)=O)C(=O)C2=CN1CCCC(=O)O (configuration not stated) | -18% [at 17.3 µM] (inactive) |  | 
CC(=O)N1c2ccccc2C2(O)CC3C(=O)NC(CC(C)C)C(=O)N3C12 (configuration not stated) |  | inactive | 
CC(=O)c1c(O)cc2cccc3c2c1CC(C)(O)O3 (configuration not stated) | -13% (inactive) |  | 
C/C1=C\C[C@H](O[C@@H]2O[C@H](CO)[C@@H](O)[C@H](O)[C@H]2O)/C(C)=C/[C@H]2OC(=O)[C@H](C)[C@@H]2CC1 | -4.73% [at 17.3 µM] (inactive) |  | 
CC(C)(O)C1CC=C(C(=O)OCC2OC(Oc3c(O)cc(C(=O)O)cc3O)C(O)C(O)C2O)CC1 (configuration not stated) | 1.34% [at 17.3 µM] (inactive) |  | 
C[C@@H]1C(=O)O[C@H]2[C@H]1CC[C@@]1(C)C(=O)C=C[C@](C)(O)[C@H]21 | 2.52% (inactive) |  | 
O=C(O[C@H]1[C@@H]2C=CO[C@@H](O[C@@H]3O[C@H](CO)[C@@H](O)[C@H](O)[C@H]3O)[C@@H]2[C@@]2(CO)O[C@@H]12)c1ccc(O)c(O)c1 | -11.8% [at 17.3 µM] (inactive) |  | 
C[C@@H]1O[C@@H](OC[C@H]2O[C@@H](OCCc3ccccc3)[C@H](O)[C@@H](O)[C@@H]2O)[C@H](O)[C@H](O)[C@H]1O | -1.72% [at 17.3 µM] (inactive) |  | 
C=C1CC23CCC4[C@@](C)(CCC[C@@]4(C)C(=O)O)C2CCC1C3 (some centres not stated) | -28% (inactive) |  | 
CCC[C@@H]1C[C@@H](C(=O)N[C@@H]([C@H]2O[C@H](SC)[C@H](OP(=O)(O)O)[C@@H](O)[C@H]2O)[C@H](C)Cl)N(C)C1 |  | inactive [at 17.3 µM] | 
CC(=O)OC1C=C(C(=O)O)C2(CO)CCC(C)C(C)(CCc3ccoc3)C2C1 (configuration not stated) |  | inactive [at 17.3 µM] | 
COC1=CC(=O)O[C@@H](/C=C/c2ccccc2)[C@@H]1O | 0.903% (inactive) |  | 
CC1CCC2(C(=O)OC3OC(COC4OC(CO)C(O)C(O)C4O)C(O)C(O)C3O)CCC3(C)C(=CCC4C5(C)CCC(O)C(C)(C(=O)O)C5CCC43C)C2C1(C)O (configuration not stated) | 2.11% [at 9.23 µM] (inactive) |  | 
COc1ccc2c3c1O[C@H]1C[C@@H](O)C=C[C@@]31CCN(C)C2 |  | inactive | 
NC1CCC(N[C@@H]2C[C@H]2c2ccccc2)CC1 (some centres not stated) |  |  | inactive and 26.3 µM (active)
